The results in this text go back to PubChem BioAssay AID1259415 (National Center for Advancing Translational Sciences (NCATS), 2018).

SMILES strings stand for the structures. In all, about 410,000 compounds went through this assay and about 18,000 (4.4%) were called active. Roughly 7% stayed inconclusive and do not appear here. Only a selection was taken, and actives are over-represented in it overall. Unmarked numbers belong to inactive results. Cut-off read from the data, not from the text of the source: active = activity change below about -60%; inconclusive = no clear call, values can overlap the other calls; inactive = above about -39%.
% is set by controls: 0 for no effect and ±100 for the full control effect.

This assay can be described thus: qHTS Assay for inhibitors of the human cytomegalovirus (HCMV). The conditions noted are these: HFF cells, HCMV-luciferase reporter, 72 h; at 57.5 µM; hits give low values. The gist of the method:
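Two compound doses tested in HFFs infected with HCMV-luciferase, MOI 1 PFU/cell, 72 h at 37C. Lysate luminescence read with OneGlo; data normalized against buffer-only and 10uM Salinomycin inhibitor controls.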
(In qHTS, concentration-response curves come from the screen itself.)
Take `CCOc1ccc(NC(=O)CN(C)C(=O)c2c(C)noc2C)cc1OCC`: the activity change, negative = inhibition was -5.36%.

For `COc1ccc(Cl)cc1NC(=O)C(C)Sc1nc2c(c(=O)[nH]1)CCCC2` (stereo not given), the activity change, negative = inhibition is 12.7%. In the case of `CN(c1ccccc1)S(=O)(=O)c1cc(C(=O)Nc2nc3ccccc3[nH]2)ccc1Cl`, the activity change, negative = inhibition is -61.3% (active). The result for `N#Cc1ccc(CSc2ncccn2)cc1` reads 4.06%. For `Cn1c(-c2sc3cc(C(F)(F)F)cnc3c2-c2ccccc2)n[nH]c1=S`, the activity change, negative = inhibition is 18.8%. Regarding `O=C(NC1CCCCCC1)C1CCN(C(=O)c2ccc(Cl)cc2)CC1`, the activity change, negative = inhibition was -37.2%. The result for `Cc1nn2c(=O)cc(COC(=O)c3ccccc3NC(=O)COc3ccccc3C)nc2s1` reads 31.1%; that for `Cc1nn2c(=O)cc(COC(=O)c3cccc(NC(=O)COc4ccccc4Cl)c3)nc2s1`, 14%.

As to `CCCCCc1c(Cc2ccccc2)ncn1CCc1ccccc1OC`, the activity change, negative = inhibition was -93.7% (active). The result for `CC1=C(c2ccc(C)cc2)S(=O)(=O)NC1=NCCCN1CCN(c2cc(C)ccc2C)CC1` reads -96.1% (active); that for `CCOc1ccc(NC(=O)CC2C(=O)N(c3cccc(OC)c3)C(=O)N2C2CCCCC2)cc1` (stereo not given), 7.53%.

Turning to `Cc1cccc(CC(=O)Nc2cccc(-c3cn4cccnc4n3)c2)c1`, the activity change, negative = inhibition is 10%. Consider `COc1ccccc1CCNS(=O)(=O)c1cn(C)nc1C`, for which the activity change, negative = inhibition is -2.46%.

Consider `CCN(CC)c1ccc(NS(=O)(=O)c2cc(-c3cc(C)no3)ccc2C)c(C)c1`, for which the activity change, negative = inhibition was 0%. The value for `CCOc1ccc(N(Cc2ccccc2)C(=O)c2nc(S(C)(=O)=O)ncc2Cl)cc1` was -101% (active); that for `CNS(=O)(=O)c1ccc(C(=O)NCC(=O)NCCc2ccc3c(c2)OCCO3)cc1` was -5.01%; that for `CCN1CCc2nc(NC(=O)c3cc(F)c(F)cc3Cl)sc2C1` was -0.35%. The result for `O=C(Cn1c(=O)n(CC2CS2)c2ccccc21)N1CCCCC1` (stereo not given) reads -89.4% (active).

On to `O=C(CCn1ccc2cc(S(=O)(=O)N3CCCC3)ccc21)NCc1cccc(Cl)c1`, for which the activity change, negative = inhibition was -10.7%.

Consider `CCCCCOc1ccc(CSC2=NCCN2)cc1[N+](=O)[O-]`, for which the activity change, negative = inhibition is 9.19%. The result for `Cc1cc(Cl)c(S(=O)(=O)Nc2ccc3c(c2)OCCO3)cc1OCC(N)=O` reads -65.5% (active); that for `C[C@H](CO)N1C[C@H](C)[C@@H](CN(C)C(=O)Nc2ccccc2F)OCc2cn(nn2)CCCC1=O`, -6.88%; that for `CCCOc1ccc(N2C(=O)CC(N(CCc3ccc(S(N)(=O)=O)cc3)C(C)=O)C2=O)cc1` (stereo not given), 29.6%. The value for `Cc1ccc(CNC(=O)CCNS(=O)(=O)c2ccc3c(c2)oc(=O)n3C)cc1` was -1.91%; that for `COc1ccc(S(=O)(=O)c2c(Nc3cccc(Cl)c3)sc(C(=O)c3ccccc3)c2N)cc1` was 20.4%. The value for `CCCCCn1nnnc1C1c2ccccc2C(=O)N1Cc1ccco1` (stereo not given) was -25.7%; that for `O=C(CNC(=O)c1ccco1)OCC(=O)c1ccccc1` was 49.6%. Turning to `CCOC(=O)C1C(C)C(C(C)(C)C)N(S(=O)(=O)c2ccc(C)cc2)C1c1ccccc1` (stereo not given), the activity change, negative = inhibition was -77.2% (active). `CCC1(CC)NC(=O)N(CC(=O)OCC(=O)c2cc(C)c(C)cc2C)C1=O`: the activity change, negative = inhibition is -15.3%. The value for `N=c1n(CCc2ccccc2)c2ccccc2n1Cc1ccccc1F` was -70.6% (active).

Take `Cc1cc2nc(NC(=O)c3ccc(S(=O)(=O)N4CCOCC4)cc3)sc2cc1C`: the activity change, negative = inhibition was 3.59%. `COc1ccc(CCNC(=O)CC2SC(=Nc3cc(C)cc(C)c3)NC2=O)cc1OC` (stereo not given): the activity change, negative = inhibition was 37.9%. On to `CCN(C(=O)COC(=O)c1cc(S(=O)(=O)N2CCc3ccccc32)ccc1OC)C1CCS(=O)(=O)C1` (stereo not given), for which the activity change, negative = inhibition is -18%. `Cc1cccc(NC(=O)Cn2c(C(F)(F)F)nc3ccccc32)c1C`: the activity change, negative = inhibition is -9.72%. As for `CC(C)Sc1oc(-c2cccs2)nc1S(=O)(=O)c1ccc(Cl)cc1`, the activity change, negative = inhibition was 0.0343%. The value for `Cc1c(C(=O)NCc2ccccc2)cnn1-c1ccccc1` was -15.9%; that for `Cc1ccc(CNC(=O)CCc2c(C)nc3nc(CNC(=O)OC(C)(C)C)nn3c2C)cc1` was -10.3%; that for `CN(C)c1ccc(C(CNS(=O)(=O)c2cc(F)ccc2F)N2CCOCC2)cc1` (stereo not given) was -0.38%. For the compound `CC1(C(=O)NCc2cccc3ccccc23)CCN1Cc1ccc(-c2ccccc2)o1` (stereo not given), the activity change, negative = inhibition was -20.5%. The result for `CCNC(=O)C1CCCN(C(=O)c2ccc(OC)cc2OC)CC1` (stereo not given) reads -11.4%.

Regarding `Cn1c(=O)c2c(-c3ccccc3Br)n(Cc3ccccc3)cc2n(C)c1=O`, the activity change, negative = inhibition is -17.1%. The value for `CCc1nn(CC(=O)N2CCN(c3ccc(Cl)cc3)CC2)c(=O)c2cc3occc3n12` was -13.8%; that for `Cc1cccc(S(=O)(=O)c2cn(Cc3ccccc3)c3cc(N4CCOCC4)c(F)cc3c2=O)c1` was 17.2%. On to `CCOc1cc(-c2noc(CCCC(=O)NC3CCCCC3)n2)ccc1OC`, for which the activity change, negative = inhibition was -89.7% (active). Turning to `COc1ccc(-c2noc(CCCC(=O)NC3CCCC3)n2)cc1OC`, the activity change, negative = inhibition is -17%. The value for `CCOc1cc(-c2noc(CCC(=O)N3CCOCC3)n2)ccc1OC` was 2.89%; that for `C[C@@H]1CN([C@@H](C)CO)C(=O)CCCn2nncc2CO[C@H]1CN(C)C(=O)Nc1ccc(C(F)(F)F)cc1` was 8.54%. The result for `CC[C@@H](C)[C@@H](C(=O)N1CCN(C(=O)OC(C)(C)C)CC1)n1cc(CCC(=O)O)nn1` reads 14.7%. The value for `COc1ccc(-c2noc(-c3ccc(N4CCN(c5ccccc5)CC4)c([N+](=O)[O-])c3)n2)cc1OC` was 14.1%; that for `CC1=CC(=C(C#N)c2nc3ccccc3s2)C=C(C)N1c1ccc(F)cc1F` was -64.6% (active).

Regarding `Cc1ccc(F)cc1S(=O)(=O)N1CCC(c2nc3ccccc3s2)CC1`, the activity change, negative = inhibition was -23.3%. Turning to `Cc1ccc(C(=O)Nc2ccc3[nH]c(=O)c(=O)[nH]c3c2)cc1`, the activity change, negative = inhibition was -0.693%. `CCOc1ccccc1NC(=O)Cn1c(=O)n(-c2cccc(C)c2)c(=O)c2c1c1cc(OC)ccc1n2C`: the activity change, negative = inhibition is 19.1%.

For the compound `COc1ccc(C(=O)Nc2onc3c2CCCC3)cc1`, the activity change, negative = inhibition is 1.09%.

On to `CCOc1cccc(CNC(=O)c2ccc(N3CCCC3)c(NC(=O)Nc3ccccc3CC)c2)c1`, for which the activity change, negative = inhibition is -10.9%.
